Reference: article PMC5700166

Molecular target: T1, GST-Nv-NF-kB (Ser allele) (Nematostella vectensis, UniProt A7UNT2 2-411)
T1 sequence: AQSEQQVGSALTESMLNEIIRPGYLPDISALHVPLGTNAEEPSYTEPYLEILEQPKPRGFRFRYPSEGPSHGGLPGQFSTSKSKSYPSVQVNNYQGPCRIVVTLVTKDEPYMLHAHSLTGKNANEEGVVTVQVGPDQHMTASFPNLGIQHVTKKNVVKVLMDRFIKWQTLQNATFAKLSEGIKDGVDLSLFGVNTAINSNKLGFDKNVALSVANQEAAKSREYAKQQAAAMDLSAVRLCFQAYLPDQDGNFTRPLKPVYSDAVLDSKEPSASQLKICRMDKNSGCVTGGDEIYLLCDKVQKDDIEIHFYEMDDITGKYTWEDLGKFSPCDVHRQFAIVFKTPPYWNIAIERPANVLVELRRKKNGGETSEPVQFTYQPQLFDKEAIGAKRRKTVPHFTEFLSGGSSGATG
Experiment: protein-binding microarray (PBM); PBM: ~300 nM protein, 6 mM HEPES pH 7.8, 80 mM KCl, 0.5 mM EDTA, 0.5 mM EGTA, 6% glycerol, 35 ng/ul poly-dIdC, 1% milk, 1 h, room temperature; Ap Aiptasia and Nv Nematostella (sea anemones) / Co Capsaspora / Aq Amphimedon (sponge) / Dm Drosophila / Hu human; RHD is the Rel homology domain; high values mean tight binding
Conditions: dsDNA, one strand shown

Q: How did the binding signal turn out when “CCGATTAACATCACCCCAGCCCCTGATGTTAATCGGGTCTTGATTCGCTTGACGCTGCTG” was run?
A: 1.91 z-score

Q: Which binding signal does the source give for “CCGATTAACATCAATATTTACCCTGATGTTAATCGGGTCTTGATTCGCTTGACGCTGCTG” here?
A: 5.12 z-score

Q: For “CCGATTAACATCAGGGATTTTCATGATGTTAATCGGGTCTTGATTCGCTTGACGCTGCTG”, which binding signal is on record?
A: 4.23 z-score

Q: “CCGATTAACATCAGAAGATTCCCTGATGTTAATCGGGTCTTGATTCGCTTGACGCTGCTG” was tested. Which binding signal did it give?
A: 3.95 z-score

Q: With “CCGATTAACATCAGGGAATTCACTGATGTTAATCGGGTCTTGATTCGCTTGACGCTGCTG” as the sequence, how does the binding signal read?
A: 4.73 z-score

Q: “CCGATTAACATCAGAAATCCCACTGATGTTAATCGGGTCTTGATTCGCTTGACGCTGCTG” was tested. Which binding signal did it give?
A: 1.91 z-score

Q: Which binding signal does the source give for “CCGATTAACATCAGGAAAAGCCCTGATGTTAATCGGGTCTTGATTCGCTTGACGCTGCTG” here?
A: 1.03 z-score

Q: With “CCGATTAACATCAGGGGGGGCACTGATGTTAATCGGGTCTTGATTCGCTTGACGCTGCTG” as the sequence, how does the binding signal read?
A: 3.3 z-score

Q: Which binding signal does the source give for “CCGATTAACATCAAAACAACCCCTGATGTTAATCGGGTCTTGATTCGCTTGACGCTGCTG” here?
A: 2.19 z-score

Q: Which binding signal does the source give for “CCGATTAACATCAAAAATCCCATTGATGTTAATCGGGTCTTGATTCGCTTGACGCTGCTG” here?
A: 1.88 z-score

Q: With “CCGATTAACATCAGGGGGGACAATGATGTTAATCGGGTCTTGATTCGCTTGACGCTGCTG” as the sequence, how does the binding signal read?
A: 4.45 z-score

Q: Which binding signal does the source give for “CCGATTAACATCAATCGTCCCCCTGATGTTAATCGGGTCTTGATTCGCTTGACGCTGCTG” here?
A: 4.3 z-score

Q: “CCGATTAACATCAAAACTTCCCATGATGTTAATCGGGTCTTGATTCGCTTGACGCTGCTG” was tested. Which binding signal did it give?
A: 3.45 z-score

Q: For “CCGATTAACATCAGGGACTCCCATGATGTTAATCGGGTCTTGATTCGCTTGACGCTGCTG”, which binding signal is on record?
A: 3.88 z-score
